This is an account of results in PubChem BioAssay AID463173 (ICCB-Longwood Screening Facility, Harvard Medical School, 2010).

The campaign covered roughly 52,000 compounds. About 1,700 (3.3%) were called active. The sample as a whole holds a higher share of actives than the screen did. Values without a mark were called inactive. No stated cut-off is given here; in the data, active means survival mostly below about 52% (no sharp cut-off); inactive means mostly above about 56%.

This assay deals with Wild type. Briefly: growth inhibition of S. aureus wild type versus tarO mutant, primary screen, teichoic acid synthesis inhibitors, RN4220, OD600 (AID 463173). The settings on record: S. aureus RN4220 wild type/DeltatarO growth, OD600, 18 h, stronger effect = lower value, screened at 18.75 µg/mL (by protocol).
With `COc1ccc(NC(=O)C(CC(C)C)NC(=O)C2CCCCC2)c(OC)c1` (stereo not drawn), the survival was 63%.

Regarding `COCCNC(=O)c1sc2ncccc2c1-n1c(C)ccc1C`, the survival is 88%.

On to `COc1ccccc1-c1nc(S(=O)(=O)c2ccccc2)c(N2CCC(C)CC2)o1`, for which the survival was -5% (active).

In the case of `CCC(=O)OCCCNc1nc(-c2ccc(Cl)cc2)nc2ccccc12`, the survival was -2% (active).

With `O=C(C1CCN(c2nc3ccccc3[nH]2)CC1)N1CCN(c2ccccc2)CC1`, the survival is 85%.

With `Cc1cccc(CNC(=O)Cn2ccc3cc(S(=O)(=O)N4CCC(C)CC4)ccc32)c1`, the survival was 67%.

`COc1cc2ccccc2cc1C(=O)Nc1ccc2oc(-c3ccc(Cl)cc3)nc2c1`: the survival was 91%.

For the compound `CC1CCN(C(=O)c2cc(-c3ccc(Cl)cc3)on2)CC1`, the survival is 85%.

As for `Cc1ccc(-n2nc(C)c(C(=O)NCCCN3CCN(c4ccc(F)cc4)CC3)c2-n2cccc2)cc1`, the survival was 101%.

Consider `COc1cccc(C(=O)c2sc(Nc3ccc(F)c(Cl)c3)nc2N)c1`, for which the survival was 65%.

On to `O=C(NCc1cccnc1)c1cn(C2CC2)c2cc(N3CCN(C(=O)c4cccc(Cl)c4)CC3)c(F)cc2c1=O`, for which the survival is 0% (active).

`CCC(C(=O)OC(C)C)n1cnc2sc3c(c2c1=O)CCC(C)C3` (stereo not drawn): the survival was 71%.

`Cc1nn(C(=O)COc2ccccc2Br)c(C)c1Sc1ccccc1`: the survival is 57%.

With `COc1ccc(-c2cn3c(n2)sc2cc(C(=O)Nc4c(C)cccc4C)ccc23)cc1`, the survival was 83%.

Consider `O=S(=O)(c1ccc(-c2csc(=Nc3ccc(F)cc3)n2CCCCCCO)cc1)N1CCCC1`, for which the survival is 55%.

Take `Cc1ccc(N2CC(NC(=O)Cc3cccs3)CC2=O)cc1` (stereo not drawn): the survival was 0% (active).

`CCc1ccc(C2=C(C)C(N3CCC(C(=O)NCc4ccc(C)o4)CC3)=NS2(=O)=O)cc1`: the survival is 63%.

With `CCc1ccc2ncc(C(=O)c3ccc(C)c(C)c3)c(N3CCC(C(N)=O)CC3)c2c1`, the survival was 102%.

Turning to `COc1ccc(CNS(=O)(=O)c2cc(Br)cc3c2N(C(C)=O)C(C)C3)cc1` (stereo not drawn), the survival was 138%.

On to `COc1ccc(-c2ccc(NS(=O)(=O)c3cccc(Cl)c3)cc2)nn1`, for which the survival was 82%.

For the compound `Cc1oc2ccc(O)c(CN3CCCC(C)C3)c2c1C(=O)Nc1ccccc1` (stereo not drawn), the survival is 91%.

For `Cc1n[nH]c(=S)n1CC(=O)N1c2ccccc2CCc2ccccc21`, the survival was 102%.

Take `CSc1nc(Nc2ccc(F)cc2)cc(-c2ccccc2)n1`: the survival is -2% (active).

On to `Cc1ccc(-n2cnc3ccccc3c2=O)cc1C`, for which the survival is 89%.

Take `CN1CCN(c2ncc3c(n2)CCN(Cc2ccccc2Cl)C3)CC1`: the survival was 71%.

In the case of `Cc1cccc(OCC(=O)N(Cc2cccc(Cl)c2)Cc2ccco2)c1C`, the survival is 85%.

In the case of `Cc1oc2ncn(C)c(=O)c2c1C(=O)N1CCN(c2cccc(C(F)(F)F)c2)CC1`, the survival is 82%.

Consider `COC(=O)c1cc2oc(C)cc2n1CC(=O)Nc1cc(Cl)ccc1OC`, for which the survival is 88%.

With `CCOc1ccc(NC(=O)N(Cc2cn(CC)c3ccccc23)C2CCCCCC2)cc1`, the survival was 0% (active).

As for `CC(=O)N1c2ccccc2C(C)(c2ccc(C)cc2)CC1(C)C` (stereo not drawn), the survival was -2% (active).

Take `CC1CCCCN1CCCNC(=O)Cn1ncc2c3ccccc3n(Cc3ccccc3F)c2c1=O` (stereo not drawn): the survival is 90%.

In the case of `COc1ccc(CNc2nc(-c3ccc(OC)cc3)cc(C(F)(F)F)n2)cc1`, the survival was -5% (active).

Take `Cc1ccc(-c2nc(SCc3ccc(Br)cc3)n3[nH]c(=O)cc3n2)cc1`: the survival is 10% (active).

As for `Cc1nc(-c2ccccc2)sc1-c1ccc(SCC(=O)Nc2ccccc2)nn1`, the survival was 41%.

With `CCOC(=O)c1cccc(NC(=O)CSc2ncc3c(n2)-c2ccc(Cl)cc2N(Cc2ccccc2)S3(=O)=O)c1`, the survival was 87%.

Take `Cc1ccc(CCNC(=O)Cn2ncc3c([nH]c4ccccc43)c2=O)cc1`: the survival was 66%.

Consider `CCOc1ccc(NS(=O)(=O)c2ccc3[nH]cc(C(=O)N4CCCCCC4)c(=O)c3c2)cc1`, for which the survival was 122%.

Consider `CC(C)c1ccc(NS(=O)(=O)c2ccc3[nH]cc(C(=O)NC4CCCC4)c(=O)c3c2)cc1`, for which the survival is 7% (active).

In the case of `CCCC(=O)NCCc1nc2ccccc2n1Cc1c(F)cccc1Cl`, the survival was 66%.

With `Cc1nn(Cc2ccccc2)c(C)c1CC(=O)O`, the survival was 109%.

With `COc1ccc2c(c1)c1c(c(=O)n(Cc3ccccc3)c(=O)n1CC(=O)Nc1ccccc1F)n2C`, the survival was 129%.

With `COc1ccc(C)cc1NC(=O)CN1C(=O)CSc2ccc(S(=O)(=O)N3CCCC3)cc21`, the survival was 93%.

`CCCC(=O)Nc1nnc(SCc2cc(=O)c3cc(C)ccc3[nH]2)s1`: the survival is 70%.

Regarding `Cc1ccc(NC(=O)CN2C(=O)CSc3ccc(S(=O)(=O)N4CCCC4)cc32)cc1F`, the survival is 99%.

As to `O=C(CCCSc1nc(-c2ccco2)cc(C(F)(F)F)n1)NCC1CCCO1` (stereo not drawn), the survival was 108%.

For `CCN(CC)C(=O)CSc1nsc(SCC(=O)N(CC)CC)c1C#N`, the survival was 102%.

Take `CCc1nnc(NC(=O)c2nc(S(=O)(=O)Cc3ccc(C)cc3)ncc2Cl)s1`: the survival was 57%.

`COc1ccc2c(c1)-c1nc(NC(=O)c3cc(Cl)ccc3OC)sc1CC2`: the survival was 74%.

For `CC(Oc1ccccc1)C(=O)Nc1ccc(C(=O)OCc2cc(=O)n3ccsc3n2)cc1` (stereo not drawn), the survival was 72%.

Turning to `CCOC(=O)c1cc(-c2ccc(OC)cc2)nn1Cc1ccccc1`, the survival is 10% (active).

As to `CC(C)Cn1c(=O)c2ccccc2n2c(CCC(=O)NCc3ccc(Cl)cc3)nnc12`, the survival is 92%.

Turning to `COc1cccc(Cn2c(=O)cc(C)c3c(C)nn(C)c32)c1`, the survival is 85%.

For `CCc1nc2ccc(C(=O)N3CCN(c4ccccc4F)CC3)cc2nc1CC`, the survival is 68%.

On to `CN1CCN(C(=O)c2cnn(-c3ccc(F)cc3F)c2C2CCN(C(=O)OC(C)(C)C)CC2)CC1`, for which the survival was 87%.

`COc1cc(NC(=O)Nc2nnc(N3CCCCCC3)s2)cc(OC)c1`: the survival was 78%.

Take `Cc1cccc(N2CCN(c3ccc4cc(S(=O)(=O)N5CCC(C)CC5)ccc4n3)CC2C)c1` (stereo not drawn): the survival is 129%.

For `Cc1ccc2nc(-c3ccccc3F)c(Nc3ccc(Cl)cc3)n2c1`, the survival is 11% (active).

Turning to `CC(C)(C)C1CCc2c(sc(NC(=O)c3ccccc3F)c2C(=O)N2CCCCC2)C1` (stereo not drawn), the survival was -3% (active).

Regarding `CNS(=O)(=O)c1cn(CC(=O)Nc2ccc(C)cc2C)cc1S(=O)(=O)NC`, the survival was 121%.

For `COc1ccc(-n2c(=O)c3sc4ccccc4c3n(C)c2=O)cc1`, the survival was 83%.

Take `COc1ccc2c(c1)c1c(c(=O)n(Cc3ccccc3)c(=O)n1CC(=O)Nc1c(C)cccc1C)n2C`: the survival is 81%.

As to `COc1cc(NC(=O)c2c(C)nn(-c3ccc(F)cc3)c2-n2cccc2)cc(OC)c1`, the survival was 70%.

For the compound `Clc1cccc(-n2ncc3c(N4CCCCCC4)ncnc32)c1`, the survival is 81%.

In the case of `Cc1ccc(OCCn2c(CNc3cccc(C)c3)nc3ccccc32)cc1`, the survival is -21% (active).

As to `Cc1ccc(-c2nc3ncccc3o2)cc1NC(=O)c1ccc(-c2ccc(Cl)cc2)o1`, the survival is 73%.

Regarding `CC1=C(C#N)C(NC(=O)c2ccccc2Cl)(C(F)(F)F)C(=O)N1` (stereo not drawn), the survival was 139%.

Turning to `COc1ccc(N(CC(=O)N2CCN(c3cccc(Cl)c3)CC2)S(=O)(=O)c2c(C)noc2C)cc1`, the survival is 84%.

With `CCCCn1cc(S(=O)(=O)c2ccc(Cl)cc2)c(=O)c2cc(F)c(N3CCCCC3)cc21`, the survival is 105%.

Consider `Cc1ccc2nc(-c3ccccn3)c(Nc3ccc(F)cc3)n2c1`, for which the survival was 16% (active).

Take `O=C(Nc1ccc(Cl)c(-c2nc3ccccc3o2)c1)c1cccc2c(Cl)cccc12`: the survival is 67%.

For `Cc1ccc(S(=O)(=O)c2nc(-c3cccs3)oc2N2CCCCC2)cc1`, the survival was 50%.

As for `COc1ccc(-c2cc(C(=O)N3CCN(c4ccc(F)cc4)CC3)no2)cc1OC`, the survival was 72%.

Consider `COc1ccc(-c2nc3ccccc3o2)cc1NC(=O)C(C)Oc1ccc(Cl)cc1Cl` (stereo not drawn), for which the survival is 8% (active).

With `COc1ccccc1CNC(=O)Cn1cc2c(n1)-c1c(oc(C(=O)N3CCOCC3)c1C)CC2`, the survival is 84%.

Turning to `COc1ccc(-c2nc(SCC(=O)Nc3ccc4c(c3)OCO4)c(-c3ccc(F)cc3)[nH]2)cc1OC`, the survival was 65%.

`CCc1ccc(NC(=O)CN2CCSc3ccc(S(=O)(=O)N4CCCC4)cc32)cc1`: the survival was -6% (active).

Take `COc1ccc(Cn2nnc3c(=O)[nH]c(C4CCN(C(=O)c5ccc(C)cc5)CC4)nc32)cc1OC`: the survival is 53%.

Consider `O=C(CCSCc1ccccc1Cl)NCc1ccc(F)cc1Cl`, for which the survival was 0% (active).

For `CCOc1ccc(Cn2c(-c3ccc(OCC)c(OC)c3)nc3ccccc32)cc1OC`, the survival was 94%.

Take `CCN(c1ccccc1)S(=O)(=O)c1ccc(NC(=O)c2nc(SC(C)C)ncc2Cl)cc1`: the survival was 81%.

On to `Cc1ccc2nc(Nc3ccc(Br)cc3)nc(-c3ccccc3)c2c1`, for which the survival is 56%.

Regarding `Cc1nc(N2CCCC2)c2c(C(=O)Nc3ccc(C)c(Cl)c3)c(C)oc2n1`, the survival was 130%.

Take `CCN(C(=O)Cc1nc(-c2ccc(OC)cc2)no1)c1cccc(Cl)c1`: the survival is 84%.

Turning to `COc1cc(NS(=O)(=O)c2cc3c(cc2C)n(C)c(=O)c(=O)n3C)cc(OC)c1`, the survival is 54%.

Take `CCOc1ccc(NC(=O)CSc2nc(-c3cccs3)cc(C(F)(F)F)c2C#N)cc1`: the survival was 66%.

Take `Cc1ccnc(NC(c2cc(C)ccc2O)c2ccc3cccnc3c2O)c1` (stereo not drawn): the survival is 3% (active).

For `CC(NC(=O)c1ccc(CSc2nc3ccncc3n2Cc2ccc(F)cc2)cc1)c1ccccc1` (stereo not drawn), the survival is 92%.

Consider `CCn1c2ccccc2c2cc(CN3CCN(Cc4ccc(Cl)cc4)CC3)ccc21`, for which the survival is -2% (active).

For the compound `O=C(COCc1cc(-c2cccs2)on1)N1CCN(c2ccc(F)cc2)CC1`, the survival was 73%.

Consider `O=C(Nc1ccc(Br)cc1)Nc1nc2c(s1)CCCCCC2`, for which the survival was 82%.

As for `Fc1ccccc1Nc1c2c(nc3ccccc13)CCC2`, the survival is 102%.

`Cc1cc(C)c(NC(=O)Cn2nnc(-c3nc(-c4ccncc4)no3)c2N)c(C)c1`: the survival is 71%.

As for `Cc1cc(-c2nc3ccccc3s2)ccc1NC(=O)c1cc(Cl)ccc1Cl`, the survival was 92%.
